Results from PubChem BioAssay AID504332 (National Center for Advancing Translational Sciences (NCATS), 2011).
Among all 350,000 compounds or so, about 31,000 (8.9%) were called active. Inconclusive results (about 15%) are left out. Calls follow the shape of the dose curve; as a rule, active = well fitted inhibition curve with a large enough effect; inconclusive = small, poorly fitted or top-dose-only effect; inactive = no such curve, though single readings can be large or run the other way. The entries come from a sample that favours actives as a whole.

What follows are compounds tested against Histone-lysine N-methyltransferase EHMT2 (Homo sapiens) (UniProt Q96KQ7) (assay: qHTS Assay for Inhibitors of Histone Lysine Methyltransferase G9a). Details: G9a H3K9 monomethylation, AlphaScreen, 2 h; series mostly up to 59 µM; activity, negative = inhibition: at the top concentration.
Summary of the method: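 Methyltransferase reactions run at room temperature for 2 h (20 nM enzyme, 500 nM biotin-H3K9 peptide, 20 uM SAM) after a 15 min compound preincubation; product detected by AlphaScreen beads and anti-H3K9me1 antibody.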
% is scaled to controls: 0 for no effect and ±100 for the full control effect; potency is read from the fitted curve at half-maximal effect.
Also: nearly all actives have a fitted effect of over 75% in size.

Histone-lysine N-methyltransferase EHMT2 (Homo sapiens), sequence (Q96KQ7 913-1193 limits assumed): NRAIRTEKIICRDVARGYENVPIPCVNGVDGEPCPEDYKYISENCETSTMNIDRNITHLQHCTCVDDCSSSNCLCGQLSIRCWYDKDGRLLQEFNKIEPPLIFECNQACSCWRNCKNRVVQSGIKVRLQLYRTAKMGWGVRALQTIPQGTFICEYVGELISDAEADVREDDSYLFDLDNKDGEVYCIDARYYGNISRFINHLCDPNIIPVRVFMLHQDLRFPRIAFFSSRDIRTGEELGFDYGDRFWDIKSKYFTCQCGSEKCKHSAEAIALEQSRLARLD

SMILES | activity, negative = inhibition | Potency
Cc1ccc(S(=O)(=O)N2CCC(C(=O)Nc3cc(C)ccc3C)CC2)cc1 | 8.46% (inactive) | 
Cc1oc2ncnc(N3CCOCC3)c2c1C(=O)NCCc1ccccc1 | -7.19% (inactive) | 
COc1ccc(C(=O)Nc2ccccc2C(=O)N/N=C/c2ccccc2OC)cc1 | 14.1% [at 0.501 µM] (inactive) | 
CCc1ccc(N(C(=O)c2csnn2)C(C(=O)NC2CCCCC2)c2cccnc2)cc1 (configuration not stated) | -4.95% [at 102 µM] (inactive) | 
CC(C)Sc1oc(-c2cccs2)nc1S(=O)(=O)c1ccc(Cl)cc1 | 12.9% (inactive) | 
Cn1c(=O)c2c(SCC(=O)N3CCc4ccccc43)nc(-c3ccc(Cl)cc3)nc2n(C)c1=O | 0.591% (inactive) | 
O=[N+]([O-])c1cccc(S(=O)(=O)N2CCCCCC2)c1 | -27.8% (inactive) | 
CCN1CCN(C(=O)N(Cc2ccc(Cl)cc2)S(=O)(=O)c2ccc(C)cc2)CC1 | 19.8% [at 2.33 µM] (inactive) | 
O=C(c1cccc(Cl)c1)N1CCN(CCc2ccncc2)CC1 | 1.83% (inactive) | 
COCCn1c(C)cc(C(=O)COC(=O)CNC(=O)c2ccco2)c1C | 26.7% (inactive) | 
COc1cccc(NC(=O)c2ccc3nc(CCc4ccccc4)oc3c2)c1 | -23.2% (inactive) | 
COc1ccccc1-c1cc2nc(C)c(CCC(=O)O)c(C)n2n1 | -5.37% (inactive) | 
CCOc1ccc2oc(C(=O)N(CC)CC(=O)Nc3ccc(NC(C)=O)cc3)c(C)c2c1 | -40.2% [at 12.7 µM] (inactive) | 
O=C(N[C@@H](Cc1c[nH]c2ccccc12)C(=O)O)OCC1c2ccccc2-c2ccccc21 | -0.61% [at 0.501 µM] (inactive) | 
COc1cccc(C(=O)NCC(=O)OCc2cc(=O)n3ccsc3n2)c1 | 4.14% (inactive) | 
CCOC(=O)C1=C(COC(=O)[C@H](C)NS(=O)(=O)c2ccccc2F)NC(=O)NC1C (some centres not stated) | 20.6% [at 2.33 µM] (inactive) | 
Cn1c(SCC(=O)NC2CCCCC2)nnc1-c1ccc(N)cc1 | -1.06% [at 102 µM] (inactive) | 
CC(Sc1nnc(-c2cccs2)n1C1CC1)C(=O)NCC1CCCO1 (configuration not stated) | 29.1% [at 12.7 µM] (inactive) | 
CCC(c1nnnn1Cc1ccccc1)N(Cc1cc2cc(OC)ccc2[nH]c1=O)CC1CCCO1 (configuration not stated) | -31.1% [at 12.7 µM] (inactive) | 
Cc1cc2nc(NC(=O)c3ccc(S(=O)(=O)N4CCOCC4)cc3)sc2cc1C | -1.89% (inactive) | 
O=[N+]([O-])c1ccc2nc(-c3ccccn3)[nH]c2c1 | 3.58% [at 102 µM] (inactive) | 
CCN(CC(=O)Nc1ccc(Cl)c(S(=O)(=O)N(C)C)c1)Cc1nc2ccccc2c(=O)[nH]1 |  | 39.8 µM (active)
Cc1nc2c(c(C)nn2-c2ccccc2)c(C)c1CCC(=O)NCCc1ccc(Cl)cc1 | 13.2% (inactive) | 
CCOC(=O)c1c(C)oc2nc(C)nc(N3CCN(c4ccc(OC)cc4)CC3)c12 |  | 12.6 µM (active)
CCOc1cc(/C=C/C(=O)OCC(=O)NCCN2C(=O)CSC2=O)ccc1OCC(C)C | 17.6% [at 12.7 µM] (inactive) | 

SMILES | activity, negative = inhibition | Potency
Cc1[nH]c2ccccc2c1C(=O)CN1CC(C)CC(C)C1 (configuration not stated) | -25.6% [at 102 µM] (inactive) | 
COc1ccc(NS(=O)(=O)c2ccc(NC(=S)NC(=O)CC(C)C)cc2)cc1 | -29.8% [at 12.7 µM] (inactive) | 
CCCc1cc(=O)oc2c(C)c(OCC(=O)Nc3ccccn3)ccc12 | -3.15% [at 0.0925 µM] (inactive) | 
CC(=O)c1c(C)[nH]c(C(=O)COc2ccc3c(C)cc(=O)oc3c2)c1C | -2.97% [at 12.7 µM] (inactive) | 
Cc1cc(OC(=O)c2ccccc2)c([N+](=O)[O-])c(=O)[nH]1 | -32.9% [at 102 µM] (inactive) | 
CCN1C(=O)[C@@H]2[C@@H](c3ccc(-c4ccccc4)cc3)N3CCCC[C@@]3(C(=O)OC)[C@@H]2C1=O | -6.56% [at 2.33 µM] (inactive) | 
CC(C)(C)OC(=O)NCCCCCNC(=O)c1nc[nH]c1C(=O)NCc1ccccc1 | 24.5% [at 2.33 µM] (inactive) | 
CCc1cc2c(cc3c(=O)n(CC(=O)N4CCN(c5cc(Cl)ccc5C)CC4)ncn32)s1 | 0.716% (inactive) | 
CCN(CCCNC(=O)c1ccc2c(c1)NC(=O)CN2C)c1cccc(C)c1 |  | 7.94 µM (active)
CC(=O)N1CCCc2cc(S(=O)(=O)N3CCC(C(=O)NCc4ccc(C)cc4)CC3)ccc21 | 14.7% (inactive) | 
COc1ccc(C(=O)NCC(c2ccco2)N2CCc3ccccc32)cc1OC (configuration not stated) | -2.6% [at 0.501 µM] (inactive) | 
C=CCN1C(=NC(=O)COc2ccccc2)SC2CS(=O)(=O)CC21 (configuration not stated) | 16.1% [at 102 µM] (inactive) | 
Nc1nc(SCCOc2ccccc2)n[nH]1 | 1.72% [at 12.7 µM] (inactive) | 
Cc1c(NS(=O)(=O)c2ccc(Cl)cc2)c(=O)n(-c2ccccc2)n1C | 9.47% (inactive) | 
C=C(C)C1CC=C(C)/C(=N\NC(=O)CNc2ccccc2OC)C1 (configuration not stated) |  | 35.5 µM (active)
O=C(NC1CCCCC1)N1CCc2[nH]c3ccccc3c2C1 | -17% (inactive) | 
O=c1c(=O)n(Cc2c(F)cccc2Cl)ccn1Cc1ccccc1 | -38% (inactive) | 
CNC(=O)C(=O)N/N=C/c1ccccn1 | -131% [at 12.7 µM] (inactive) | 
CCOC(=O)N1CCN(C(=O)c2n[nH]c(=O)c3ccccc23)CC1 | 8.06% [at 12.7 µM] (inactive) | 
COc1cccc(CC(=O)Nc2ccc(-c3csc(C)n3)cc2)c1 | -3.28% (inactive) | 
c1coc(-c2nc3nc4ccccc4n3nc2-c2ccco2)c1 |  | 10 µM (active)
CCN(C(=O)CSc1ncnc2c1cnn2-c1ccccc1)C1CCS(=O)(=O)C1 (configuration not stated) | 7.57% [at 0.501 µM] (inactive) | 
COc1ccccc1-n1cn[nH]c1=S | -42.9% [at 12.7 µM] (inactive) | 
O=C(CSc1nc2ccccc2[nH]1)N/N=C/C=C\c1ccccc1[N+](=O)[O-] | -16.6% (inactive) | 
S=C(Nc1cccnc1)Nc1ccccn1 | -8.13% [at 2.33 µM] (inactive) | 

SMILES | activity, negative = inhibition | Potency
CCOc1ccc(CNCc2c(C(=O)O)c(C)n(Cc3cccc(OC)c3)c2C)cc1OC | 2.42% (inactive) | 
CN1CCN(c2ccc(S(=O)(=O)N3CCCCC3)cc2NC(=O)Cc2ccccc2F)CC1 | -2.09% (inactive) | 
O=C(CN1CCCCCC1)Nc1ccc(Br)cc1Br | 105% [at 102 µM] (inactive) | 
Cc1ccc(CN(Cc2cccnc2)C(=S)Nc2cc(Cl)ccc2C)cc1 | 4.45% [at 102 µM] (inactive) | 
COCCCNCCOCCOc1ccc(Cl)cc1Br |  | 10 µM (active)
CCc1ccccc1NC(=O)CSc1nc(C)c(C(=O)Nc2ccccc2)c(-c2ccc(Cl)cc2)c1C#N | 24.8% (inactive) | 
Cc1cc(O)ccc1-c1cnc2ccccc2n1 |  | 14.1 µM (active)
CCN(/N=C/c1ccc(N(C)C)cc1)c1nc2ccccc2[nH]1 |  | 2.82 µM (active)
Cc1[nH][nH]c(=O)c1N=Nc1ccccc1 |  | 50.1 µM (active)
O=C1C2CCCN2C(=O)N1CCCCN1CCN(c2cccc(C(F)(F)F)c2)CC1 (configuration not stated) | 2.49% [at 0.501 µM] (inactive) | 
Cc1ccsc1/C=C1\SC(N2CCOCC2)=NC1=O | 12.5% [at 12.7 µM] (inactive) | 
Fc1ccc(/C=N/n2c(COc3ccccc3)n[nH]c2=S)cc1 |  | 1.58 µM (active)
CCN(CC)c1ccc(/C=N/NC(=O)CNC(=O)c2cccs2)cc1 |  | 50.1 µM (active)
COc1ccc(C(=O)Nc2cccc(C(=O)OCc3cc(=O)n4c5c(sc4n3)CCCC5)c2)cc1 | 9.1% (inactive) | 
COc1ccccc1-c1nc(N2CCN(C)CC2)c2ccccc2n1 | 0.0472% [at 0.501 µM] (inactive) | 
Cc1n[nH]c(=O)n1-c1ccc(Oc2ccccc2)cc1 | 106% (inactive) | 
CCN(CC)S(=O)(=O)c1ccc(C(=O)N=c2sc3cccc(OC)c3n2C)cc1 | 31.3% (inactive) | 
O=C(CSc1nnc(Nc2ccccc2F)s1)NC1CCCC1 |  | 8.91 µM (active)
CCN1C(=O)[C@H]2[C@@H](c3ccc(SC4CCCCC4)c(OC)c3)N[C@@](Cc3ccccc3)(C(=O)OC)[C@H]2C1=O | 20.9% [at 2.33 µM] (inactive) | 
Cc1cccc(C(=O)Nc2ccccc2-c2nnn(CC(=O)Nc3ccc4c(c3)OCCO4)n2)c1 | 48.1% [at 12.7 µM] (inactive) | 
CCOC(=O)c1c(C)oc2ccc(OCC(=O)N(CC)CC)cc12 | 8.65% (inactive) | 
COC(=O)c1c(NC(=O)CCCOc2ccccc2)sc2c1CCC(C)C2 (configuration not stated) | 45% (inactive) | 
COc1ccccc1C(=O)Nc1c(C(=O)N(C)Cc2ccccc2)sc2nc(C)c(Cl)c(C)c12 | -34.1% (inactive) | 
O=C(Nc1ccccc1)c1cc2ccccc2[nH]1 | 9.33% (inactive) | 
N#CC1(NC(=O)COC(=O)CCN=C2NS(=O)(=O)c3ccccc32)CCCCC1 |  | 79.4 µM (active)

SMILES | activity, negative = inhibition | Potency
COc1ccc(S(=O)(=O)N2CCCC2CNC(=O)C(=O)NC2CC2)cc1 (configuration not stated) | 4.18% [at 0.501 µM] (inactive) | 
COc1ccc(/C=N/NC(=O)c2ccncc2)cc1CN1CCCc2ccccc21 |  | 35.5 µM (active)
Oc1ccc2ccccc2c1N=Nc1nccs1 | 12.3% [at 0.501 µM] (inactive) | 
Cc1ccn2cc(-c3nonc3C)cc2c1 |  | 10 µM (active)
O=[N+]([O-])/C=C/c1ccc2c(ccn2Cc2ccccc2)c1 |  | 31.6 µM (active)
CCCOc1ccc(C2=CSC3=NCCN23)cc1Cl | -12.4% [at 102 µM] (inactive) | 
Cc1ccc(C(=O)Nc2nc(-c3ccccc3)ns2)cc1 | -3.13% (inactive) | 
CC1=C(C)CC2C(=O)N(c3cccc4ccccc34)C(=O)C2C1 (configuration not stated) |  | 7.94 µM (active)
COc1ccc(C(=O)NCc2ccc(C)cc2)cc1S(=O)(=O)N1CCCC1 | -16.6% [at 0.0925 µM] (inactive) | 
C=CCOc1ccccc1/C=N/NC(=O)Cc1ccccc1 | -1.48% [at 0.501 µM] (inactive) | 
C/C=C/C=N/NC(=O)c1ccncc1 | 3.78% [at 12.7 µM] (inactive) | 
COc1cccc(N2CCN(S(=O)(=O)c3ccc4c(c3)CCCN4C(C)=O)CC2)c1 | 3.68% (inactive) | 
COc1cccc(NC(=O)CN(C)C(=O)CSC(=S)N2CCCC2)c1 |  | 14.1 µM (active)
Cc1ccc2cc(C#N)c(SCC(=O)NCC3CCCO3)nc2c1C (configuration not stated) | -4.15% [at 102 µM] (inactive) | 
Cc1ccccc1-c1cc(C(=O)NCC2CC2)n(CC2CC(c3cccnc3)=NO2)n1 (configuration not stated) | -3.05% [at 0.501 µM] (inactive) | 
O=C1c2ccccc2C(=O)c2c1cccc2N1CCN(Cc2ccccc2)CC1 |  | 10 µM (active)
COc1ccc(CCN2C(=O)c3oc4cc(C)cc(C)c4c(=O)c3C2c2ccccc2F)cc1OC (configuration not stated) | 5.08% (inactive) | 
C[C@@H]1NC(=O)[C@@]2(C)[C@@H](c3ccccc3)[C@H]3COc4ccccc4[C@@H]3N2C1=O | -3.98% [at 0.501 µM] (inactive) | 
CC1CN(C(=S)Nc2ccc(S(N)(=O)=O)cc2)CC(C)O1 (configuration not stated) | 38.7% [at 102 µM] (inactive) | 
CCCc1ccc(C(=O)COC(=O)CN2C(=O)NC3(CCCCC3C)C2=O)cc1 (configuration not stated) | -4.43% [at 12.7 µM] (inactive) | 
CCOC(CNC(=O)C(=O)NCC(c1ccco1)N1CCN(c2ccc(OC)cc2)CC1)OCC (configuration not stated) |  | 79.4 µM (active)
COc1cc2c(cc1OC)C(c1ccncc1)CC(=O)N2 (configuration not stated) | -34% [at 2.33 µM] (inactive) | 
